Bioassay records (PubChem)
Hits are enriched below; roughly 0.88% of the tested compounds scored in any of these assays.
RGS4 inh: blocks human RGS4-accelerated GTP hydrolysis; Transcreener GDP fluorescence polarization, RGS4-accelerated GTP hydrolysis; Potency, µM (top dose mostly 114 µM), usual class: inhibitors; P49798; actives 0.039% (n = 390,000); note: nearly all actives have a fitted effect of over 75% in size
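MLSMR compounds (23 nl, pin-transferred) preincubated 10 min at room temperature with a 500nM (2x) first reagent, then RGS4 at 900nM (2x) plus Transcreener GDP mix added; fluorescence polarization (620/688 nm) read before and after 90 min at 30 °C.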
CtBP-E1A inh: blocks the CtBP interaction with E1A; AlphaScreen GST-E1A/His-CtBP binding, 1536-well; stronger effect = lower value; activity change, % (test concentration not listed); actives 0.49% (n = 340,000); AID 651724; in the data active = activity change below about -65%; inconclusive = mostly about -30% to -63%
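GST-E1A and His-tagged CtBP (125 nM each as 5X stock) were preincubated with pin-transferred compound for 2 h at 37 °C in the dark, then glutathione donor and nickel acceptor beads were added for 1 h before AlphaScreen reading.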
Six1-Eya2 inh: Six1/Eya2 interaction inhibition | AlphaScreen GST-Six1/His-Eya2 binding, biochemical; stronger effect = lower value | activity change, % (no concentration beside the values) | actives 0.56% (n = 360,000); in the data active = activity change below about -65%; inconclusive = mostly about -30% to -63%
Target sequence (O00167 whole entry, looked up): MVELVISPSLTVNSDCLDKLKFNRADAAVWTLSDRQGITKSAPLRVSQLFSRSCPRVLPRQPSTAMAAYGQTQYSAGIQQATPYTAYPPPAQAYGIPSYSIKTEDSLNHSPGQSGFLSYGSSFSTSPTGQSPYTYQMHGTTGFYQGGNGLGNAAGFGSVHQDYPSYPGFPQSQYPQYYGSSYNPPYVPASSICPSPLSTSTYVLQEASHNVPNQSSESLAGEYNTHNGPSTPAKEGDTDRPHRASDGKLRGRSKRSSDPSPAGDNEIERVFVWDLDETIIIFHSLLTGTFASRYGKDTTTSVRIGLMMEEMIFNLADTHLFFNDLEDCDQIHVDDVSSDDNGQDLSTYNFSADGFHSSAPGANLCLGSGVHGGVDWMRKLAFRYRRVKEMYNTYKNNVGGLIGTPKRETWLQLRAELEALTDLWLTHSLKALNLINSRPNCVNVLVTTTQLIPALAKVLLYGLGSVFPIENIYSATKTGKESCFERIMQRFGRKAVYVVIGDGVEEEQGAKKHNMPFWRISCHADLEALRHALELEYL
Target sequence (Q15475 whole entry, looked up): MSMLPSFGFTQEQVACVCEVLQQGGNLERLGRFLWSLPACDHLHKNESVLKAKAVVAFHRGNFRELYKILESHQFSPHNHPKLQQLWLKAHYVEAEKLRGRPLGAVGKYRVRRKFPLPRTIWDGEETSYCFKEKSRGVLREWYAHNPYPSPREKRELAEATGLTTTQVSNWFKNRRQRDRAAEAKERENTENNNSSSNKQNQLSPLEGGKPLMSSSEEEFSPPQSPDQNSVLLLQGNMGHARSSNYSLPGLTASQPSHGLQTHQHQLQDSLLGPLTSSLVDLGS
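Homogeneous AlphaScreen proximity assay pairing GST-Six1 with His-tagged Eya2 (added as 5X mix: 250 nM and 500 nM) in 50 mM Tris pH 8.0, 300 mM NaCl, 1 mM TCEP. Glutathione donor and nickel acceptor beads; 1 h, 37 °C, dark.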
Glioma ERSR ind: inducers of ER stress response in human glioma cells; U87-MG GRP78 promoter luciferase reporter, 16 h; Potency, µM, usual class: activators; actives 0.02% (n = 420,000); note: series mostly up to about 76 µM; nearly all actives have a fitted effect of over 35% in size
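Stably transfected U87-MG human glioma cells carrying a GRP78-based luminescent sensor were seeded at 1000 cells/well, pin-dosed with compounds and incubated 16 h. Luciferase reagent was then added, and end-point luminescence was read after 10 min at room temperature.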
Akt phos inh: inhibitors of Akt phosphorylation | Neuro2A IGF-stimulated pAkt S473 HTRF, 20 min; stronger effect = lower value | actives 0.32% (n = 360,000) | activity change, % for hits at 50 µM | AID 651550; in the data active = activity change below about -80%; inconclusive = mostly about -51% to -80%
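Single-point screen (50 µM final compound) in Neuro2A cells stimulated 20 min with 6 nM IGF at 37 deg C. After lysis, Ser473-phosphorylated Akt read by HTRF (ex 330 nm, em 615/665 nm) as the 665/615 ratio.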
A number is an active result; 0 = inactive; ? = inconclusive; - = no result given; [ ] = remark or other dose. Unless noted, calls come from the whole dose curve; as a rule, active = well fitted curve in the direction sought with a large enough effect; inconclusive = small, poorly fitted or top-dose-only effect, or another doubt; inactive = no such curve, though single readings can be large; an effect the other way counts as inactive or inconclusive.

SMILES | RGS4 inh | CtBP-E1A inh | Six1-Eya2 inh | Glioma ERSR ind | Akt phos inh
O=C(N/N=C/c1ccccc1O)c1ccncc1 | 0 | -92 | -92 | 0 | 0
O=[N+]([O-])c1ccc(N=Nc2ccc(O)c3ccccc23)cc1 | 0 | -70.0 | ? | 0 | 0
Cc1ccc(C)n1-c1ccc(C(=O)N2CCOCC2)cc1 | 0 | 0 | 0 | 0 | -106%
N#C/C(=C\c1ccc(O)c(O)c1)C(=O)NCCCCc1ccccc1 | 0 | - | - | 0 | -
O=C(Cn1cncn1)N1CCOc2ccc(CN3CCN(c4ccccc4)CC3)cc2C1 | - | - | - | 0 | -
CCn1c(C)nc2cc(C(=O)NNS(=O)(=O)c3c(C)c(C)cc(C)c3C)ccc21 | 0 | 0 | 0 | 0 | -120%
COc1cccc(-c2nc3cc(SC)ccc3cc2CN(C(=O)c2sccc2C)C2CC2)c1 | - | - | - | 0 | -
O=C(Nn1cnnc1)c1cc2cc(Br)ccc2oc1=O | 0 | 0 | 0 | 0 | -93%
COc1ccc(C2C(C(=O)Nc3cccc(C)n3)c3ccccc3C(=O)N2C)cc1 (stereo not given) | 0 | 0 | 0 | 0 | -110%
O=C(NN=Cc1cccc(O)c1O)c1ccccc1 | - | -91 | -90 | 0 | 0
Cc1oc(-c2ccccc2NC(=O)c2ccccn2)nc1CNC(=O)c1cccc(C#CC(C)(C)O)c1 | - | - | - | 0 | -
Cc1[nH]c(=O)[nH]c(=O)c1/C=N/NC(=O)[C@@H](N)CC(C)C | 0 | 0 | -86.8 | 0 | 0
CCN(Cc1ccccc1)c1ccc(/C=C/c2nccc3ccccc23)cc1 | - | - | - | 0 | -
Cc1nc2cc(-c3ccsc3-n3c(C)ccc3C)[nH]n2c(=O)c1Cl | ? | ? | -78 | 0 | 0
Cc1nc(C)c(C(=O)N/N=C/c2cc(Br)ccc2O)s1 | 0 | -84 | ? | 0 | 0
CC(C)c1c(C(=O)N(C)C2CCN(C)CC2)cnn1-c1nccc(-c2ccco2)n1 | - | - | - | 0 | -
O=c1cc(NC2CCCCCC2)[nH]c(=O)[nH]1 | 0 | 0 | 0 | 0 | -112%
Cc1ccc(S(=O)(=O)Nc2ccc(O)c3ncccc23)cc1 | 0 | -92.9 | -90.7 | 0 | 0
Cc1ccc(-c2cc(-c3nnc(SCC(=O)N(C)CCC#N)n3N)c3ccccc3n2)cc1 | 0 | 0 | 0 | 0 | -115%
O=C(COc1ccc(Br)cc1Br)NC(=S)N1CCCc2ccccc21 | 0 | 0 | 0 | 0 | -92%
N#C/C(=C\c1coc2ccc(O)cc2c1=O)C(=O)Nc1nc2ccccc2s1 | ? | -87 | -75 | ? | 0
COc1cc2c(cc1OC)-c1c(OC)c(OC)cc3ccnc(c13)C2=O | 0 | -71 | ? | 0 | 0
CN(C)c1ccc(N=Nc2ccccc2C(=O)OCC(=O)N2CCCCCC2)cc1 | 0 | -66 | -74 | 0 | 0
Cc1c(C(=O)NCc2ccc(F)cc2)sc2ncnc(NCC3CCCO3)c12 (stereo not given) | - | - | - | 0 | -
NC(=O)c1sc(=S)n(-c2ccc(Br)cc2)c1N | 0 | 0 | 0 | 0 | 0
SMILES | RGS4 inh | CtBP-E1A inh | Six1-Eya2 inh | Glioma ERSR ind | Akt phos inh
COc1cccc(N=Nc2c(N)[nH][nH]c2=O)c1 | 0 | 0 | 0 | 0 | 0
O=C(O)C1Nc2c(Cl)cc(Cl)cc2C2C=CCC12 (stereo not given) | ? | 0 | ? | 0 | 0
COc1cc(N2CCCC2)c(OC)cc1/C=C(/C#N)c1cccc(F)c1 | ? | ? | -72 | 0 | 0
COc1ccccc1NC(=O)CSc1n[nH]c(-c2ccccn2)n1 | 0 | -90 | -95 | 0 | 0
CCOC(=O)CC(=O)CSc1nc(N)c(C#N)c(-c2ccc(Cl)cc2)c1C#N | 0 | 0 | 0 | 0 | 0
CCCCCn1c(SCCc2ccccc2)nc2c1c(=O)[nH]c(=O)n2C | 0 | 0 | 0 | 0 | -112%
O=C(Oc1cccc(NC(=O)c2ccco2)c1)c1cccc(S(=O)(=O)N2CCCCC2)c1 | 0 | 0 | 0 | 0 | -116%
CCOC(=O)C1=C(C)c2ccccc2N(C(=O)OC)C1(C)C(=O)OCC (stereo not given) | ? | 0 | 0 | ? | 0
O=c1c(O)c(-c2cc(O)c(O)c(O)c2)oc2cc(O)ccc12 | - | - | - | 0 | -
COc1cccc(NC(=O)C(=O)N2CCOCC2)c1 | 0 | 0 | 0 | 0 | -100.3%
O=C(N/N=C/c1c(O)ccc2ccccc12)c1cccnc1 | 0 | -91.6 | -66.8 | 0 | 0
O=c1c(O)c(-c2ccc(O)c(O)c2)oc2cc(O)ccc12 | 0 | -74 | ? | 0 | 0
CNC(=O)c1ccccc1NC(=O)c1cccc(S(=O)(=O)N2CCC(C)CC2)c1 | 0 | 0 | 0 | 0 | 0
O=S(=O)(Nc1cc(Sc2cccc3cccnc23)c(O)c2ccccc12)c1ccc(F)cc1 | ? | -92 | -94 | 0 | 0
CC(=O)c1cccc(NC(=O)c2cccc3c(-c4cccc(C(N)=O)c4)coc23)c1 | - | ? | 0 | 0 | 0
O=C(O)CCc1cccc2ccccc12 | - | - | - | 0 | -
O=C(CN1C(=O)COc2ccccc21)N1CCc2ccccc21 | 0 | 0 | 0 | 0 | -107.4%
O=C(c1cnsn1)N1CCOc2ccc(C(O)C(c3ccccc3)c3ccccc3)cc2C1 (stereo not given) | - | - | - | 0 | -
Cc1ncc2c(c1CNC(=O)c1ccc3c(c1)OCO3)CCN(C(=O)c1scc3c1CCCC3)C2 | - | - | - | 0 | -
O=C(NCc1cc(Br)cc(Br)c1OC(=O)c1ccccc1[N+](=O)[O-])c1ccccc1 | 0 | ? | -72.0 | 0 | 0
CO[C@H]1[C@H](NC(=O)c2ccsc2)c2ccccc2C12CCN(Cc1c(O)ccc3ccccc13)CC2 | - | - | - | 0 | -
Cc1ccnc(NC(c2cccnc2)c2ccc3cccnc3c2O)c1 (stereo not given) | 0 | -99 | -86 | 0 | 0
Cc1ccc(S(=O)(=O)NNC(=O)c2ccc(C(=O)N(c3ccccc3)c3ccccc3)cc2)cc1 | - | - | - | 0 | -
COc1ccc(S(=O)(=O)Nc2cc(Sc3ncn[nH]3)c(O)c3ccccc23)cc1 | ? | 0 | 0 | 0 | 0
CCC(=O)Nc1ccc(-c2nnc(SCc3ccccc3)n2C)cc1 | - | - | - | 0 | -
SMILES | RGS4 inh | CtBP-E1A inh | Six1-Eya2 inh | Glioma ERSR ind | Akt phos inh
N#Cc1ccc(/C=C2/C=Cc3ccccc32)cc1 | - | - | - | 0 | -
Cc1ccccc1NC(=O)C(Cl)=C(Cl)Cl | 0 | 0 | 0 | 35µM | 0
O=C(O)C1Nc2c(O)cccc2C2C=CCC12 (stereo not given) | ? | -82 | 0 | 0 | 0
O=C(O)c1ccccc1NC(c1ccccc1)c1ccc2cccnc2c1O (stereo not given) | ? | 0 | -84 | 0 | 0
O=C(/C(=N\Nc1ccc([N+](=O)[O-])cc1)Sc1nnnn1-c1ccccc1)c1ccccc1 | 0 | ? | ? | 0 | 0
COc1cc(CN2CCC3(CCC(CNC(=O)c4cc(C)nn4C)O3)CC2)ccc1F (stereo not given) | - | - | - | 0 | -
C=CCn1c(COc2ccccc2)nnc1SCC(=O)N/N=C/c1cc(Cl)ccc1O | 0 | ? | ? | 0 | 0
CC(=O)c1cccc(Nc2nc(-c3sc(N)nc3C)cs2)c1 | 0 | -76.7 | ? | 0 | 0
Cc1ccc(C)c(NC(=O)c2nnn(CC(=O)Nc3cccc(C)c3C)c2N)c1 | 0 | - | - | 0 | -
Nc1[nH]c(=O)nc(Nc2ccccc2)c1N=O | 0 | -66 | ? | 0 | 0
O=C1c2ccccc2C(=O)C1c1ccnc2ccccc12 | 0 | 0 | 0 | 0 | -122%
